PubChem BioAssay (Tox21)
Inconclusive results are not listed. Where a call stands in place of a potency, no number is given. The source made the active and inactive calls. Calls follow the shape of the full dose curve.

Columns and labels:
[1] = target: Acetylcholinesterase (Homo sapiens) (UniProt P22303); assay: Acetylcholinesterase (AChE) small molecule antagonists: colormetric cell-based qHTS assay (AID 1347395); also: nearly all actives have a fitted effect of over 30% in size; also: potency is read from the fitted curve at half-maximal effect
Procedure, shortened: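 SH-SY5Y cells, plated overnight at 37 C, were exposed to compounds for 30 min at 37 C and 5% CO2. Acetylthiocholine plus DTNB was then added, and thiocholine from endogenous AChE was quantified colorimetrically after 90 min at 37 C.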

[2] = target: Acetylcholinesterase (Homo sapiens) (UniProt P22303); assay: Acetylcholinesterase (AChE) small molecule antagonists: enzyme-based qHTS assay (AID 1347397); details: Potency: AChE enzyme activity inhibition; outcome: AChE enzyme activity inhibition; also: nearly all actives have a fitted effect of over 55% in size; also: potency is read from the fitted curve at half-maximal effect
Procedure, shortened: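 Recombinant human AChE, dispensed at 50 mU/mL, was preincubated with Tox21 10K compounds or DMSO vehicle for 30 min at room temperature. DTNB plus acetylthiocholine was then added, and thiocholine was measured colorimetrically after a further 10 min.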

[3] = target: Acetylcholinesterase (Homo sapiens) (UniProt P22303); assay: Acetylcholinesterase (AChE) small molecule antagonists: fluorescence cell-based qHTS assay (AID 1347398); details: Potency: AChE activity; outcome: AChE activity; also: nearly all actives have a fitted effect of over 50% in size; also: potency is read from the fitted curve at half-maximal effect
Procedure, shortened: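 Human SH-SY5Y cells were plated overnight at 37 C, exposed to compound for 30 min at 37 C, 5% CO2, then given acetylthiocholine plus Thiolite Green for 40 min at room temperature; thiocholine fluorescence (Ex/Em 490/520 nm) reports endogenous AChE activity.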

[4] = target: Acetylcholinesterase (Homo sapiens) (UniProt P22303); assay: Acetylcholinesterase (AChE) small molecule antagonists: enzyme-based qHTS assay with human liver microsomes (AID 1347399); details: Potency: qHTS inhibition; outcome: qHTS inhibition; also: nearly all actives have a fitted effect of over 60% in size
Procedure, shortened: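 Recombinant human AChE (50 mU/mL in the enzyme mix) and human liver microsomes (0.25 mg/mL final) were preincubated with compound and NADPH (0.25 mg/mL final) for 30 min at 37 C. Acetylthiocholine/DTNB was then added; thiocholine was read colorimetrically after 10 min at room temperature.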

Acetylcholinesterase (Homo sapiens), sequence (P22303 whole entry, looked up): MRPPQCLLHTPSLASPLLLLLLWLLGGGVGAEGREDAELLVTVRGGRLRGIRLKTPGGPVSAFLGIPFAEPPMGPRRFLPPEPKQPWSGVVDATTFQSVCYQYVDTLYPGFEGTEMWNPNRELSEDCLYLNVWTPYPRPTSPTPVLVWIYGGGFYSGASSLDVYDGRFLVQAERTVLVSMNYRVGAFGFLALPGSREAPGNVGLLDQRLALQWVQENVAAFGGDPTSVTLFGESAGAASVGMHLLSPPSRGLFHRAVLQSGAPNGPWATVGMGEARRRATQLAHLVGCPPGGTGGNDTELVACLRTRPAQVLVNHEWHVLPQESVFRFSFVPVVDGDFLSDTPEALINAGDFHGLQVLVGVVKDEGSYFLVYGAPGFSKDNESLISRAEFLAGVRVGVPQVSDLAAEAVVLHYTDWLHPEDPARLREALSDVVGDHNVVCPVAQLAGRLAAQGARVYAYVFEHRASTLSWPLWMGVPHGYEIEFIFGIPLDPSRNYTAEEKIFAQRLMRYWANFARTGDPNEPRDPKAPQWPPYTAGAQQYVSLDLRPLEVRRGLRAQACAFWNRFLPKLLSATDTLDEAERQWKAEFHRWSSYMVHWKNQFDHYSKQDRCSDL

In the case of `CCCCCCCCN(C)C`, the Potency [1] is reported as “inactive”, the Potency [2] is reported as “inactive” and the Potency [3] is reported as “inactive”. For the same molecule, the Potency [4] was “inactive”.

For `CCCc1cc(=O)[nH]c(=S)[nH]1`, the Potency [1] was “inactive”, the Potency [2] was “inactive” and the Potency [3] was “inactive”. For the same molecule, the Potency [4] was “inactive”.

In the case of `O=c1oc2cc(O)ccc2c2oc3cc(O)ccc3c12`, the Potency [1] is reported as “inactive”, the Potency [2] is reported as “inactive” and the Potency [3] is reported as “inactive”. The Potency [4] was “inactive”.

For `CC#N`, the Potency [1] was “inactive”, the Potency [2] was “inactive” and the Potency [3] was “inactive”. The Potency [4] was “inactive”.

With `CC(O)C(=O)O` (centres undefined) the Potency [1] was “inactive”, the Potency [2] was “inactive” and the Potency [3] was “inactive”. For the same molecule, the Potency [4] was “inactive”.

With `CC1=CCC(C(C)(C)O)CC1` (centres undefined) the Potency [1] was “inactive”, the Potency [2] was “inactive” and the Potency [3] was “inactive”. The Potency [4] was “inactive”.

With `CCCCCCCC/C=C\CCCCCCCC(=O)OC[C@@H](O)[C@H]1OC[C@H](O)[C@H]1O` the Potency [1] was “inactive”, the Potency [2] was “inactive” and the Potency [3] was “inactive”. The Potency [4] was “inactive”.

In the case of `CCCCC(=O)OCC(=O)[C@H]1[C@H](C)C[C@H]2[C@@H]3C[C@H](F)C4=CC(=O)C=C[C@]4(C)[C@@]3(F)[C@@H](O)C[C@@]21C`, the Potency [1] is reported as “inactive”, the Potency [2] is reported as “inactive” and the Potency [3] is reported as “inactive”. The Potency [4] was “inactive”.

In the case of `COC(C)(C)CCCC(C)CC=O` (centres undefined), the Potency [1] is reported as “inactive”, the Potency [2] is reported as “inactive” and the Potency [3] is reported as “inactive”. The Potency [4] was “inactive”.

For `NCC(=O)CCC(=O)O`, the Potency [1] was “inactive”, the Potency [2] was “inactive” and the Potency [3] was “inactive”. For the same molecule, the Potency [4] was “inactive”.

`CCN1CCC[C@H]1CNC(=O)c1c(O)c(Cl)cc(Cl)c1OC` was tested, and the Potency [1] was “inactive”, the Potency [2] was “inactive” and the Potency [3] was “inactive”. For the same molecule, the Potency [4] was “inactive”.

With `Oc1ccccc1F` the Potency [1] was “inactive”, the Potency [2] was “inactive” and the Potency [3] was “inactive”. The Potency [4] was “inactive”.

`O=C(COc1ccc(Cl)cc1)N1CCN(Cc2ccc3c(c2)OCO3)CC1` was tested, and the Potency [1] was “inactive”, the Potency [2] was “inactive” and the Potency [3] was “inactive”. The Potency [4] was “inactive”.

In the case of `CO[Si](CCCNCCN)(OC)OC`, the Potency [1] is reported as “inactive”, the Potency [2] is reported as “inactive” and the Potency [3] is reported as “inactive”. The Potency [4] was “inactive”.

In the case of `O=C1c2ccccc2C(=O)C1c1ccc(Br)cc1`, the Potency [1] is reported as “inactive”, the Potency [2] is reported as “inactive” and the Potency [3] is reported as “inactive”. The Potency [4] was “inactive”.

In the case of `O=C1c2c(O)ccc(Nc3ccc(CCO)cc3)c2C(=O)c2c([N+](=O)[O-])ccc(O)c21`, the Potency [1] is reported as 8.94 µM (active), the Potency [2] is reported as 20 µM (active) and the Potency [3] is reported as 11.2 µM (active). For the same molecule, the Potency [4] was “inactive”.

With `Nc1ccc(C(=O)N2CC3CC(CN(Cc4ccccc4)C3)C2)cc1` the Potency [1] was “inactive”, the Potency [2] was “inactive” and the Potency [3] was “inactive”. The Potency [4] was “inactive”.

With `S=C(NC1CCCCC1)NC1CCCCC1` the Potency [1] was “inactive”, the Potency [2] was “inactive” and the Potency [3] was “inactive”. The Potency [4] was “inactive”.

With `Cc1ccc2cccnc2c1` the Potency [1] was “inactive”, the Potency [2] was “inactive” and the Potency [3] was “inactive”. The Potency [4] was “inactive”.

In the case of `C1CCC(SSC2CCCCC2)CC1`, the Potency [1] is reported as “inactive”, the Potency [2] is reported as “inactive” and the Potency [3] is reported as “inactive”. For the same molecule, the Potency [4] was “inactive”.

For `C=CC(=O)N1CCOCC1`, the Potency [1] was “inactive”, the Potency [2] was “inactive” and the Potency [3] was “inactive”. For the same molecule, the Potency [4] was “inactive”.

For `CCCCCCCCCCCCI`, the Potency [1] was “inactive”, the Potency [2] was “inactive” and the Potency [3] was “inactive”. The Potency [4] was “inactive”.

With `Nc1cccc(N)n1` the Potency [1] was “inactive”, the Potency [2] was “inactive” and the Potency [3] was “inactive”. The Potency [4] was “inactive”.

`O=C=NC1CCC(CC2CCC(N=C=O)CC2)CC1` (centres undefined) was tested, and the Potency [1] was “inactive”, the Potency [2] was “inactive” and the Potency [3] was “inactive”. For the same molecule, the Potency [4] was “inactive”.

`C#C[C@]1(O)CC[C@H]2[C@@H]3CCC4=Cc5oncc5C[C@]4(C)[C@H]3CC[C@@]21C` was tested, and the Potency [1] was “inactive”, the Potency [2] was “inactive” and the Potency [3] was “inactive”. For the same molecule, the Potency [4] was “inactive”.

`Cc1ccc(C)c(S(=O)(=O)O)c1` was tested, and the Potency [1] was “inactive”, the Potency [2] was “inactive” and the Potency [3] was “inactive”. The Potency [4] was “inactive”.

For `CC1(C)OC[C@@H]2O[C@@]3(C(=O)O)OC(C)(C)O[C@H]3[C@@H]2O1`, the Potency [1] was “inactive”, the Potency [2] was “inactive” and the Potency [3] was “inactive”. For the same molecule, the Potency [4] was “inactive”.

With `CCc1occc(=O)c1O` the Potency [1] was “inactive”, the Potency [2] was “inactive” and the Potency [3] was “inactive”. The Potency [4] was “inactive”.

In the case of `C=CCCCCCCCCC(=O)O`, the Potency [1] is reported as “inactive”, the Potency [2] is reported as “inactive” and the Potency [3] is reported as “inactive”. The Potency [4] was “inactive”.

For `c1ccc(CNc2ncnc3c2ncn3C2CCCCO2)cc1` (centres undefined), the Potency [1] was “inactive”, the Potency [2] was “inactive” and the Potency [3] was “inactive”. For the same molecule, the Potency [4] was “inactive”.

With `CCCCOC(O)CC` (centres undefined) the Potency [1] was “inactive”, the Potency [2] was “inactive” and the Potency [3] was “inactive”. For the same molecule, the Potency [4] was “inactive”.

For `O=C(O)c1ccccc1OP(=O)(O)O`, the Potency [1] was “inactive”, the Potency [2] was “inactive” and the Potency [3] was “inactive”. For the same molecule, the Potency [4] was “inactive”.

With `CC(=O)C(=O)O` the Potency [1] was “inactive”, the Potency [2] was “inactive” and the Potency [3] was “inactive”. The Potency [4] was “inactive”.

`CCSC(=O)N(CC(C)C)CC(C)C` was tested, and the Potency [1] was “inactive”, the Potency [2] was “inactive” and the Potency [3] was “inactive”. The Potency [4] was “inactive”.

For `COc1cc2c(c(OC)c1OC)-c1ccc(OC)c(=O)cc1[C@@H](NC(C)=O)CC2`, the Potency [1] was “inactive”, the Potency [2] was “inactive” and the Potency [3] was “inactive”. The Potency [4] was “inactive”.

With `CSc1c(Cl)c(Cl)c(Cl)c(Cl)c1Cl` the Potency [1] was “inactive”, the Potency [2] was “inactive” and the Potency [3] was “inactive”. For the same molecule, the Potency [4] was “inactive”.

`CCCCCCCCCCCCCBr` was tested, and the Potency [1] was “inactive”, the Potency [2] was “inactive” and the Potency [3] was “inactive”. For the same molecule, the Potency [4] was “inactive”.

In the case of `CC(=O)NCCO`, the Potency [1] is reported as “inactive”, the Potency [2] is reported as “inactive” and the Potency [3] is reported as “inactive”. The Potency [4] was “inactive”.

In the case of `CCCC1O[C@@H]2C[C@H]3[C@@H]4CCC5=CC(=O)C=C[C@]5(C)[C@H]4[C@@H](O)C[C@]3(C)[C@]2(C(=O)CO)O1` (some centres undefined), the Potency [1] is reported as “inactive”, the Potency [2] is reported as “inactive” and the Potency [3] is reported as “inactive”. For the same molecule, the Potency [4] was “inactive”.

For `O=C1OC(=O)c2ccc3c4c(ccc1c24)C(=O)OC3=O`, the Potency [1] was “inactive”, the Potency [2] was “inactive” and the Potency [3] was “inactive”. The Potency [4] was “inactive”.

With `CCC(C)OC(=O)c1ccc(O)cc1` (centres undefined) the Potency [1] was “inactive”, the Potency [2] was “inactive” and the Potency [3] was “inactive”. The Potency [4] was “inactive”.
